Data taken from PubChem BioAssay AID1022 (Emory University Molecular Libraries Screening Center, 2008).
About 3,300 (1.5%) of roughly 220,000 compounds were called active.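 The calls were made as follows: active = compounds that cut the protein-peptide binding signal by more than 50% relative to plate controls in a single-dose test; inactive = the rest.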 This excerpt belongs to a sample that is enriched for actives.

Target: Induced myeloid leukemia cell differentiation protein Mcl-1 (Homo sapiens) (UniProt Q07820)
Sequence (Q07820 whole entry, looked up): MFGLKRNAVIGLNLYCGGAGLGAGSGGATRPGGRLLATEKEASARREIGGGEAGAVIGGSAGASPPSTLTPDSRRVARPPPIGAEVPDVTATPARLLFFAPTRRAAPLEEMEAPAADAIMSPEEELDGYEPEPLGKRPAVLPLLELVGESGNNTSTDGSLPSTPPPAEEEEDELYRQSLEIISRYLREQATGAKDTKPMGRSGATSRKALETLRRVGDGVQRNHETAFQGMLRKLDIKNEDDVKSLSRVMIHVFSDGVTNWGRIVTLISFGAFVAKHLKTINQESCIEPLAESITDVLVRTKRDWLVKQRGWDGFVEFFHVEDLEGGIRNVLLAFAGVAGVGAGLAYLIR
Test: disruptors of Mcl-1 and Noxa BH3 peptide – biochemical, TR-FRET, 1536-well, primary screen (AID 1022);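 also: His-tagged Mcl-1 with rhodamine Noxa BH3 peptide and terbium anti-His antibody; 0% = Mcl-1 plus Noxa peptide wells and 100% = peptide-only wells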
Settings: TR-FRET Mcl-1/Noxa peptide binding, 2 h; at 21.7 µM; stronger effect = higher value

inhibition, active:
C=CCn1c(CSc2nc3ccccc3s2)nnc1SCC(=O)NCc1ccco1 51.2%
C/C(=N\Nc1cccc(C(=O)O)c1)c1ccc2c(c1)Nc1ccccc1S2 78.5%
CCOC(=O)N1CCN(C(c2cccnc2)c2ccc3cccnc3c2O)CC1 (centres undefined) 61.5%
Cc1ccc(C2C3=C(Nc4[nH]n(-c5ccccc5)c(=O)c42)c2ccccc2C3=O)cc1 (centres undefined) 69%
O=[N+]([O-])c1cc(Cl)cc(/C=N/NC(=S)Nc2cc(S(=O)(=O)N3CCOCC3)ccc2Cl)c1O 100%
N=C1/C(=C/c2cccn2-c2cccc([N+](=O)[O-])c2)C(=O)N=C2SC=CN12 64.6%
CN(C)S(=O)(=O)c1cccc(-c2nn(-c3ccccc3)cc2/C=C2\SC(=S)N(CC(=O)O)C2=O)c1 74.1%
O=C1CSC(=S)N1/N=C/c1ccc(O)c([N+](=O)[O-])c1 85.6%
CC(=O)Nc1cc(C(=O)O)ccc1S(=O)(=O)c1ccc(Cl)cc1 57.8%
COc1ccc2nc(Nc3nc4ccc(NC(C)=O)cc4s3)sc2c1 70.9%

inhibition, inactive:
Cc1ccc(Cn2c(NC(=O)c3ccco3)nc3ccccc32)cc1 1.28%
C=CCNC(=O)CSc1nc2scc(-c3ccco3)c2c(=O)n1CC=C 8.55%
CNc1nc(Nc2ccc(C)c(Cl)c2)nc(N)c1[N+](=O)[O-] 26.8%
Cc1cccc(COc2ccccc2/C=N/Nc2ccc([N+](=O)[O-])cc2)c1 1.32%
CN(C)c1ccc(/C=N\S(=O)(=O)c2ccccc2)cc1 2.37%
Nc1c(C(=O)c2cccs2)sc2nsc(SCCN3CCCCC3)c12 -16.9%
Cc1ccccc1NC(=O)CN1C(=O)N/C(=C\c2cccn2-c2cccc(C(=O)O)c2)C1=O 40.1%
CCn1c2ccccc2c2cc(NC(=O)CNC)ccc21 43.9%
COc1cccc(OC)c1CN(C)C(=O)c1cnccc1C(F)(F)F -21.5%
Cn1nc(C(C)(C)C)c([N+](=O)[O-])c1C(N)=O 5.22%
Brc1ccc2c(c1)[C@H]1OCC[C@H]1[C@@H](c1cccs1)N2 -3.81%
CC(C)Cc1nc(Cl)c(C#N)c2c1CCC2 1.09%
Cc1ccc(C(=O)NNC2=Nc3cc([N+](=O)[O-])ccc3OC2)cc1 8.97%
COc1ccc(OCC(O)CNCCNc2nccc(C(F)(F)F)n2)cc1 (centres undefined) -8.04%
CN(C(=O)CCn1c(=S)oc2ccccc21)C1CCCCC1 -15.3%
COc1ccc(NC2=CC(=S)NC(C)(C)C2)cc1 19.2%
O=C(Nc1cccc2ncccc12)C(Cl)(Cl)Cl 11.1%
COc1ccc(Nc2nc(-c3ccccc3)cs2)cc1 13.3%
COc1cc(/C=N/NC(=O)c2cc(C)n(-c3ccc(F)cc3)c2C)cc(OC)c1O 47.1%
COc1ccccc1CNC(=O)Cn1c(=O)oc2cc(Cl)ccc21 -8.08%
COCCn1c(SCC(=O)Nc2cc(OC)ccc2OC)nc2c(c1=O)SC(C)C2 (centres undefined) 1.76%
CSc1sc(C(=O)NC(=O)NCc2cccnc2)c(C)c1-c1ccon1 -5.48%
O=C(CN1CCOCC1)N/N=C/c1ccc(-c2ccc(Br)cc2)o1 10.4%
COc1ccc(Cl)cc1C(=O)Nc1ccc(N(C)C(C)=O)cc1 15.3%
Cc1ccccc1Cn1c2ccccc2c2cnn(CC(=O)NCc3ccco3)c(=O)c21 6.08%
Oc1c(C(c2ccccn2)N2CCOCC2)ccc2cccnc12 (centres undefined) 5.37%
Cc1ccc(N=Nc2c(C)[nH]n(-c3ccccc3)c2=O)cc1 23.8%
CCOC(=O)c1cnc2[nH]c3ccccc3n2c1=O 22%
CCOc1cc(/C=C(\C#N)c2nc(-c3cccs3)c(NC(C)=O)s2)ccc1O 24.5%
O=C(Cn1cnc2c(cnn2-c2ccccc2)c1=O)NCc1ccccc1 6.36%
COc1ccc(N2C(=O)C3C(C2=O)C(C(=O)c2ccccc2)N2CCCC32)cc1 (centres undefined) 2.44%
COc1cccc(C2Nc3cccc4cccc(c34)N2)c1 34.5%
Cc1nn(CC(=O)N/N=C/c2ccc(F)cc2)c(C)c1[N+](=O)[O-] 12.1%
CC(NC(=O)COC(=O)c1ccc(Cl)cc1O)c1ccc(F)cc1 (centres undefined) 0.03%
O=C(NCCc1ccccc1)Oc1ccc(Cl)cc1 7.49%
Cc1ccccc1N1CCN(Cc2nc(Cc3ccccc3F)no2)CC1 9.66%
CC1(C)CC(=O)C(N=Nc2c(F)cccc2F)=C(O)C1 -2.76%
CCOC(=O)c1sc2nc(CSc3ccccc3)[nH]c(=O)c2c1C -3.55%
O=C(CSc1nnc(Nc2ccccc2)s1)Nc1cccnc1Cl 9.43%
